Data as given in the supplement of paper PMC8975748.
Counter-ions that a name gives are not always drawn. ± gives the standard deviation of the averaged measurements.

Assays:
[1] = tested on: Saccharomyces cerevisiae BY4741 SeMeCo community; assay: mean cell size (pixel area) (pixels); higher = larger cells; details: 10 µM; 24 h; SM minimal medium
Summary of the method: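 A four-plasmid fluorescent Saccharomyces cerevisiae BY4741 community was tested; each plasmid complements one auxotrophy and carries a fluorescent marker. An overnight preculture at OD600 = 1.0 was diluted to OD600 = 0.3, and 70 µl was added to 384-well plates acoustically predosed with drug (final 10 µM) in SM medium for 24 h. Cells were fixed with paraformaldehyde and imaged by automated confocal microscopy, with analysis in Harmony. Mean cell pixel area per well is averaged over 3 replicates. Same SeMeCo high-content imaging drug screen: Selleck FDA-approved drugs at 10 µM, 24 h in SM medium, 384-well plates, 3 replicates.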

[2] = tested on: Saccharomyces cerevisiae BY4741 SeMeCo community; assay: z-score of prototroph abundance vs DMSO median; higher = larger share of this subpopulation than in DMSO controls; details: 10 µM; 24 h; SM minimal medium; subpopulation (auxotrophy): Prototroph
Summary of the method: (§1)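 Four plasmids, each restoring a single auxotrophy and encoding a distinct fluorescent protein, were carried by a Saccharomyces cerevisiae BY4741 community. After overnight growth to OD600 1.0 and dilution to 0.3, 70 µl per well was grown for 24 h in minimal SM medium on 384-well plates acoustically predosed with library drugs at 10 µM final. Following paraformaldehyde fixation, automated confocal microscopy was used, with single-auxotroph fluorescent strains defining thresholds and autofluorescence correction. Subpopulation abundance was then scored as a z-score against the vehicle-well median.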

[3] = tested on: Saccharomyces cerevisiae BY4741 SeMeCo community; assay: z-score of subpopulation abundance vs DMSO median, subpopulation auxotrophic for M; higher = larger share of this subpopulation than in DMSO controls; details: 10 µM; 24 h; SM minimal medium; subpopulation (auxotrophy): M
Summary of the method: as §1

[4] = tested on: Saccharomyces cerevisiae BY4741 SeMeCo community; assay: z-score of subpopulation abundance vs DMSO median, subpopulation auxotrophic for L; higher = larger share of this subpopulation than in DMSO controls; details: 10 µM; 24 h; SM minimal medium; subpopulation (auxotrophy): L
Summary of the method: as §1

[5] = tested on: Saccharomyces cerevisiae BY4741 SeMeCo community; assay: z-score of subpopulation abundance vs DMSO median, subpopulation auxotrophic for U; higher = larger share of this subpopulation than in DMSO controls; details: 10 µM; 24 h; SM minimal medium; subpopulation (auxotrophy): U
Summary of the method: as §1

[6] = tested on: Saccharomyces cerevisiae BY4741 SeMeCo community; assay: z-score of subpopulation abundance vs DMSO median, subpopulation auxotrophic for H; higher = larger share of this subpopulation than in DMSO controls; details: 10 µM; 24 h; SM minimal medium; subpopulation (auxotrophy): H
Summary of the method: as §1

[7] = tested on: Saccharomyces cerevisiae BY4741 SeMeCo community; assay: z-score of subpopulation abundance vs DMSO median, subpopulation auxotrophic for LU; higher = larger share of this subpopulation than in DMSO controls; details: 10 µM; 24 h; SM minimal medium; subpopulation (auxotrophy): LU
Summary of the method: as §1

[8] = tested on: Saccharomyces cerevisiae BY4741 SeMeCo community; assay: z-score of subpopulation abundance vs DMSO median, subpopulation auxotrophic for HM; higher = larger share of this subpopulation than in DMSO controls; details: 10 µM; 24 h; SM minimal medium; subpopulation (auxotrophy): HM
Summary of the method: as §1

[9] = tested on: Saccharomyces cerevisiae BY4741 SeMeCo community; assay: z-score of subpopulation abundance vs DMSO median, subpopulation auxotrophic for HU; higher = larger share of this subpopulation than in DMSO controls; details: 10 µM; 24 h; SM minimal medium; subpopulation (auxotrophy): HU
Summary of the method: as §1

[10] = tested on: Saccharomyces cerevisiae BY4741 SeMeCo community; assay: z-score of subpopulation abundance vs DMSO median, subpopulation auxotrophic for HL; higher = larger share of this subpopulation than in DMSO controls; details: 10 µM; 24 h; SM minimal medium; subpopulation (auxotrophy): HL
Summary of the method: as §1

[11] = tested on: Saccharomyces cerevisiae BY4741 SeMeCo community; assay: z-score of subpopulation abundance vs DMSO median, subpopulation auxotrophic for HLU; higher = larger share of this subpopulation than in DMSO controls; details: 10 µM; 24 h; SM minimal medium; subpopulation (auxotrophy): HLU
Summary of the method: as §1

[12] = tested on: Saccharomyces cerevisiae BY4741 SeMeCo community; assay: z-score of subpopulation abundance vs DMSO median, subpopulation auxotrophic for HLM; higher = larger share of this subpopulation than in DMSO controls; details: 10 µM; 24 h; SM minimal medium; subpopulation (auxotrophy): HLM
Summary of the method: as §1

[13] = tested on: Saccharomyces cerevisiae BY4741 SeMeCo community; assay: z-score of subpopulation abundance vs DMSO median, subpopulation auxotrophic for HUM; higher = larger share of this subpopulation than in DMSO controls; details: 10 µM; 24 h; SM minimal medium; subpopulation (auxotrophy): HUM
Summary of the method: as §1

[14] = tested on: Saccharomyces cerevisiae BY4741 SeMeCo community; assay: z-score of subpopulation abundance vs DMSO median, subpopulation auxotrophic for LUM; higher = larger share of this subpopulation than in DMSO controls; details: 10 µM; 24 h; SM minimal medium; subpopulation (auxotrophy): LUM
Summary of the method: as §1

[15] = tested on: Saccharomyces cerevisiae BY4741 SeMeCo community; assay: z-score of subpopulation abundance vs DMSO median, subpopulation auxotrophic for HLUM; higher = larger share of this subpopulation than in DMSO controls; details: 10 µM; 24 h; SM minimal medium; subpopulation (auxotrophy): HLUM
Summary of the method: as §1

[16] = tested on: Saccharomyces cerevisiae BY4741 SeMeCo community; assay: z-score of subpopulation abundance vs DMSO median, subpopulation auxotrophic for UM; higher = larger share of this subpopulation than in DMSO controls; details: 10 µM; 24 h; SM minimal medium; subpopulation (auxotrophy): UM
Summary of the method: as §1

[17] = tested on: Saccharomyces cerevisiae BY4741 SeMeCo community; assay: z-score of subpopulation abundance vs DMSO median, subpopulation auxotrophic for LM; higher = larger share of this subpopulation than in DMSO controls; details: 10 µM; 24 h; SM minimal medium; subpopulation (auxotrophy): LM
Summary of the method: as §1

SMILES | mean cell size [1] | z-score of prototroph abundance [2] | z-score of subpopulation abundance [3] | z-score of subpopulation abundance [4] | z-score of subpopulation abundance [5] | z-score of subpopulation abundance [6] | z-score of subpopulation abundance [7] | z-score of subpopulation abundance [8] | z-score of subpopulation abundance [9] | z-score of subpopulation abundance [10] | z-score of subpopulation abundance [11] | z-score of subpopulation abundance [12] | z-score of subpopulation abundance [13] | z-score of subpopulation abundance [14] | z-score of subpopulation abundance [15] | z-score of subpopulation abundance [16] | z-score of subpopulation abundance [17]
O=C(O)c1cn(C2CC2)c2cc(N3CCNCC3)c(F)cc2c1=O [Ciprofloxacin hydrochloride hydrate] | 12.4 ± 0.27 | -0.74 | 0.57 | -0.22 | 0.96 | -0.88 | 0.43 | 0.16 | 0.3 | -0.26 | 0.36 | 0.11 | 0.96 | 0.41 | 0.98 |  | 
CC[C@H]1OC(=O)[C@H](C)[C@@H](O[C@H]2C[C@@](C)(OC)[C@@H](O)[C@H](C)O2)[C@H](C)[C@@H](O[C@@H]2O[C@H](C)C[C@H](N(C)C)[C@H]2O)[C@](C)(O)C[C@@H](C)CN(C)[C@H](C)[C@@H](O)[C@]1(C)O [Azithromycin] | 12.5 ± 0.14 | -0.03 | -0.81 | 0.82 | -0.41 | -0.15 | 0.14 | -0.55 | 0.02 | -0.27 | -0.06 | 0.46 | 0.11 | 0.31 | 0.36 | -0.55 | 
Oc1ccc(C2CNCCc3c2cc(O)c(O)c3Cl)cc1 (stereo not given) [Fenoldopam mesylate] |  | 0.87 | 1.31 | -1.59 | -1.92 | 0.06 | -1.75 | 1.58 | -0.06 | 0.16 | -0.29 | 0.63 | -0.92 | -1.22 | 1.24 | -1.9 | 2.31
CCCC(=O)OCOC(=O)C1=C(C)NC(C)=C(C(=O)OC)C1c1cccc(Cl)c1Cl (stereo not given) [Clevidipine Butyrate] | 12.4 ± 0.13 | 1.07 | 4.72 | 2.14 | -3.89 | 1.96 | -5.98 | 2.78 | -5.62 | 2.31 | -3.55 | 3.24 | -4.83 |  | 0.59 | -5.87 | 
Cc1nnc(NS(=O)(=O)c2ccc(N)cc2)s1 [Sulfamethizole] | 12.3 ± 0.23 | 0.97 | -0.46 | 0.65 | -0.15 | -1.02 | -0.31 | -1.19 | -0.26 |  | -1.06 | -0.87 | -0.98 | -0.52 | -0.49 |  | 
CC1(C)S[C@@H]2[C@H](NC(=O)Cc3ccccc3)C(=O)N2[C@H]1C(=O)O.CCN(CC)CCOC(=O)c1ccc(N)cc1 [Penicillin G Procaine] | 12.2 ± 0.22 | -1.56 | 0.35 | 0.99 | -0.07 | 1.75 | 0.41 |  |  | 2.5 | 0.81 | 0.43 | 0.86 | 1.6 | 1.65 | 0.64 | 
c1cnc(N2CCN(Cc3ccc4c(c3)OCO4)CC2)nc1 [Piribedil] | 12.6 ± 0.18 | -0.35 | 0.35 | 0.51 | 0.44 | 0.27 | 0.48 | 0.27 | -0.25 |  | 0.22 | 1.03 | -0.11 | 0.73 | -0.28 | -0.82 | 
COC(=O)Nc1nc2cc(Sc3ccccc3)ccc2[nH]1 [Fenbendazole] | 12.3 ± 0.23 | 0.03 | 0.61 | 0.52 | -0.17 | 0.06 | -0.67 | 0.22 | -0.37 | 0.48 | -0.08 | -0.31 | 0.36 |  | -0.28 |  | 
Nc1c2c(nc3ccccc13)CCCC2 [Tacrine hydrochloride hydrate] |  | -0.22 | 0.5 | -0.15 | 0 |  | 0.3 | -0.01 | -0.42 | -0.15 | 0.33 | 0.56 | 0.1 | 0.71 | 0.45 | 0.92 | 0.08
Cc1ncc([N+](=O)[O-])n1CC(O)CCl (stereo not given) [Ornidazole] |  | 0.34 | 1.05 | 0 | -0.47 | -0.77 | -0.8 | 0.34 | -0.37 | 0.53 | -0.38 | -0.03 | 0.44 | -0.87 | 0.77 | -0.4 | 0.41
Cc1cc(=O)n(-c2ccccc2)n1C [Antipyrine] | 12.6 ± 0.13 | 0.87 | 0.62 | -0.59 | -0.44 | -1.04 | -0.69 | -0.59 | -0.64 | -0.85 | -0.53 | -0.18 | -0.77 |  | -0.47 |  | 
O=C1C(N(CO)C(=O)NCO)N(CO)C(=O)N1CO (stereo not given) [Diazolidinyl urea] | 12.1 ± 0.16 | 1.06 | -1.49 | 0.77 | -0.26 | -0.72 | 0.3 | -1.17 |  | -0.07 | 0.05 | -0.27 | -0.76 | -0.16 | 0.51 | -0.82 | 
CCOC(=O)CCC(=O)O[C@H]1[C@H](O[C@@H]2[C@@H](C)[C@H](O[C@H]3C[C@@](C)(OC)[C@@H](O)[C@H](C)O3)[C@@H](C)C(=O)O[C@H](CC)[C@@](C)(O)[C@H](O)[C@@H](C)C(=O)[C@H](C)C[C@@]2(C)O)O[C@H](C)C[C@@H]1N(C)C [Erythromycin Ethylsuccinate] | 12.4 ± 0.15 | -2.21 | 1.39 | 2.32 | -0.67 | 1.99 | 0.76 |  | 0.76 | 3.1 | 1.44 | 2.71 | 1.68 | 2.68 | 0.83 | -0.31 | 
COc1ccc(CCN(C)CCCC(C#N)(c2ccc(OC)c(OC)c2)C(C)C)cc1OC (stereo not given) [Verapamil HCl] | 12.6 ± 0.13 | -0.19 | 1.34 | 0.1 | 0.6 | 0.46 | -0.58 | -0.27 | 0.54 | 0.26 | 0.26 | 0.44 | 0.05 | 0.79 | 0.13 | 0.03 | 
